Data as given in PubChem BioAssay (Tox21).
Results filed as inconclusive are left out. Activity calls are given as the source filed them. Calls follow the shape of the dose curve; as a rule, active = well fitted curve in the direction sought with a large enough effect in the repeat runs; inconclusive = weak or mixed curves; inactive = no such curve, though single readings can be large; an effect the other way counts as inactive or inconclusive.

Legend:
[1] = qHTS RealTime-Glo MT Cell Viability Assay in HEK293 cells - 40 hour (AID 1224874); details: RealTime-Glo luminescence; max response: stronger effect = lower value; also: nearly all actives have a fitted effect of over 50% in size; also: potency is read from the fitted curve at half-maximal effect
How it was run: (§1)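 HEK293 + NanoLuc + prosubstrate, 600 cells/well; 5 h, 37 C/5% CO2; compound 23 nL in DMSO by pintool; 37 C; luminescence read at 0, 8, 16, 24, 32 and 40 h time points.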

[2] = A CellTox Green Cytotoxicity Assay to monitor cytotoxicity in HEK293 cells - 24 hour (AID 1224875); also: series mostly up to about 77 µM; nearly all actives have a fitted effect of over 45% in size
How it was run: (§2)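 Tox21 screen in HEK293: membrane-impermeant cyanine dye fluoresces on binding dead-cell DNA; compound pinned 5 h post-seeding, plates held at 37 C, signal read repeatedly through 40 h.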

[3] = A CellTox Green Cytotoxicity Assay to monitor cytotoxicity in HepG2 cells - 16 hour (AID 1224876); also: nearly all actives have a fitted effect of over 45% in size
How it was run: (§3)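 Measurements at 0, 8, 16, 24, 32 and 40 h of treatment captured CellTox Green fluorescence in HepG2 cells that had been co-plated with reagent and preincubated 5 h at 37 C/5% CO2.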

[4] = qHTS RealTime-Glo MT Cell Viability Assay in HepG2 cells - 32 hour (AID 1224877); also: nearly all actives have a fitted effect of over 55% in size
How it was run: (§4)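 Cells + NanoLuc/prosubstrate dispensed (600 cells/well) → 5 h at 37 C/5% CO2 → compounds in DMSO transferred → 40 h incubation at 37 C, luminescence read at 0, 8, 16, 24, 32, 40 h.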

[5] = A CellTox Green Cytotoxicity Assay to monitor cytotoxicity in HepG2 cells - 24 hour (AID 1224878); also: nearly all actives have a fitted effect of over 45% in size
How it was run: as §3

[6] = A CellTox Green Cytotoxicity Assay to monitor cytotoxicity in HepG2 cells - 40 hour (AID 1224879); also: nearly all actives have a fitted effect of over 40% in size
How it was run: as §3

[7] = qHTS RealTime-Glo MT Cell Viability Assay in HEK293 cells - 0 hour (AID 1224880); also: top concentration of the series differs between compounds; nearly all actives have a fitted effect of over 45% in size
How it was run: as §1

[8] = A CellTox Green Cytotoxicity Assay to monitor cytotoxicity in HEK293 cells - 32 hour (AID 1224881); also: nearly all actives have a fitted effect of over 40% in size
How it was run: as §2

[9] = A CellTox Green Cytotoxicity Assay to monitor cytotoxicity in HepG2 cells - 0 hour (AID 1224882); also: nearly all actives have a fitted effect of over 35% in size
How it was run: as §3

[10] = A CellTox Green Cytotoxicity Assay to monitor cytotoxicity in HepG2 cells - 32 hour (AID 1224883); also: nearly all actives have a fitted effect of over 50% in size
How it was run: as §3

[11] = A CellTox Green Cytotoxicity Assay to monitor cytotoxicity in HEK293 cells - 8 hour (AID 1224884); also: nearly all actives have a fitted effect of over 35% in size
How it was run: as §2

[12] = qHTS RealTime-Glo MT Cell Viability Assay in HepG2 cells - 16 hour (AID 1224885); also: nearly all actives have a fitted effect of over 50% in size
How it was run: as §4

[13] = qHTS RealTime-Glo MT Cell Viability Assay in HEK293 cells - 8 hour (AID 1224887); also: top concentration of the series differs between compounds; nearly all actives have a fitted effect of over 50% in size
How it was run: as §1

[14] = A CellTox Green Cytotoxicity Assay to monitor cytotoxicity in HEK293 cells - 16 hour (AID 1224888); also: nearly all actives have a fitted effect of over 35% in size
How it was run: as §2

[15] = qHTS RealTime-Glo MT Cell Viability Assay in HepG2 cells - 0 hour (AID 1224889); also: nearly all actives have a fitted effect of over 50% in size
How it was run: as §4

[16] = A CellTox Green Cytotoxicity Assay to monitor cytotoxicity in HepG2 cells - 8 hour (AID 1224890); also: nearly all actives have a fitted effect of over 45% in size
How it was run: as §3

[17] = qHTS assay to identify small molecule antagonists of the estrogen receptor alpha (ER-alpha) signaling pathway using the BG1 cell line in the presence of 0.1 nM 17-beta-estradiol - cell viability counter screen (AID 1259241); also: nearly all actives have a fitted effect of over 40% in size
How it was run: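 Measures cytotoxicity alongside the ER-alpha antagonist readout: VM7Luc4E2 cells, charcoal-stripped serum, 0.1 nM 17beta-estradiol final, 22 hr compound incubation at 37C, CellTiter-Fluor fluorescence.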

[18] = qHTS assay to identify small molecule antagonists of the androgen receptor (AR) signaling pathway using the MDA cell line in the presence of 0.5 nM R1881 - cell viability counter screen (AID 1259242); also: nearly all actives have a fitted effect of over 45% in size
How it was run: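 Concentration-response screen of compounds for toxicity in MDA-kb2 reporter cells: 16 hr at 37C with 0.5 nM R1881, endpoint live-cell protease fluorescence measured in the reporter wells.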

[19] = qHTS RealTime-Glo MT Cell Viability Assay in HEK293 cells - 24 hour (AID 1224886)
How it was run: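 Tox21 10K qHTS, HEK293, 600 cells/well, RealTime-Glo reagent co-dispensed with cells; 5 h preincubation, compound by pintool, 37 C, luminescence at 0–40 h.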

[20] = molecular target: Androgen receptor (Homo sapiens) (UniProt P10275); assay: qHTS assay to identify small molecule antagonists of the androgen receptor (AR) signaling pathway using the MDA cell line in the presence of 0.5 nM R1881 (AID 1259243); also: nearly all actives have a fitted effect of over 50% in size
Sequence of Androgen receptor (Homo sapiens) (P10275 whole entry, looked up): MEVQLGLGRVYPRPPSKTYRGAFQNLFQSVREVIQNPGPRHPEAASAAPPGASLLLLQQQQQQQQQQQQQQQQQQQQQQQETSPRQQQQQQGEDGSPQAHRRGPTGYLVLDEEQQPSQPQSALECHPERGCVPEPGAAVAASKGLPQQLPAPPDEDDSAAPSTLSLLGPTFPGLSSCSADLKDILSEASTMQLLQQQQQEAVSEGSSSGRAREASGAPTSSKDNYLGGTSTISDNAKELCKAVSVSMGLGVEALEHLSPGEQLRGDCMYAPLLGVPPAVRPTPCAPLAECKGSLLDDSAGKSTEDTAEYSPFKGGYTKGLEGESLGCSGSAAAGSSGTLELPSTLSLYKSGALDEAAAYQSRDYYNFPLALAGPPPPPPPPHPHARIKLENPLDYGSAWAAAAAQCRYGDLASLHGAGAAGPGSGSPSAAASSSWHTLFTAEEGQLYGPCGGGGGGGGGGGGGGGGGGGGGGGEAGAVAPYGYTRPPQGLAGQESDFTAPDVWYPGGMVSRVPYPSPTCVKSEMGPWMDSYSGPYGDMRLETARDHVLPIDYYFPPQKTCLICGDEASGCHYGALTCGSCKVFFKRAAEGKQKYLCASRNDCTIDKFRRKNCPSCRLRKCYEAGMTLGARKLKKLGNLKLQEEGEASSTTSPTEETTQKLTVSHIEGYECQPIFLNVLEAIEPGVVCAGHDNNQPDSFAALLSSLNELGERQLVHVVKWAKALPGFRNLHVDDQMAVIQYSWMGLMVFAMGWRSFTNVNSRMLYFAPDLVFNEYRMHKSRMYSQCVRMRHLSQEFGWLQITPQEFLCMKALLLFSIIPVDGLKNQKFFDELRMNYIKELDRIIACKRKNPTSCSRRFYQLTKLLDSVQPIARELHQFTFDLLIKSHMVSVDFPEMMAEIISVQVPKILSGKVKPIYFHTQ
How it was run: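 With R1881 held at 0.5 nM (final), compound effects on MMTV-luciferase expression in MDA-kb2 cells were scored by luminescence after a 16 hr, 37C incubation.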
% is scaled to controls: 0 for no effect and ±100 for the full control effect.

CC(C)(C)C(=O)OCOP(=O)(COCCn1cnc2c(N)ncnc21)OCOC(=O)C(C)(C)C
active: Potency [1] 0.848 µM
inactive: Potency [2] | Potency [3] | Potency [4] | Potency [5] | Potency [6] | Potency [7] | Potency [8] | Potency [9] | Potency [10] | Potency [11] | Potency [12] | Potency [13] | Potency [14] | Potency [15] | Potency [16] | Potency [17] | Potency [18]

CC(=O)c1c(C)c([N+](=O)[O-])c(C(C)(C)C)c([N+](=O)[O-])c1C
inactive: max response [1] -9.27% | Potency [2] | Potency [3] | Potency [4] | Potency [5] | Potency [6] | Potency [7] | Potency [8] | Potency [9] | Potency [10] | Potency [11] | Potency [12] | Potency [19] | Potency [13] | Potency [14] | Potency [15] | Potency [16] | Potency [18]

C=CC(=O)OCCOC(=O)CCC(=O)O
inactive: max response [1] 19.5% | Potency [2] | Potency [3] | Potency [4] | Potency [5] | Potency [6] | Potency [7] | Potency [8] | Potency [9] | Potency [10] | Potency [11] | Potency [12] | Potency [13] | Potency [14] | Potency [15] | Potency [16] | Potency [17] | Potency [18]

CCC(=O)OC(C)(C)C1CC=C(C)CC1 (stereo not drawn)
inactive: max response [1] -0.19% | Potency [2] | Potency [3] | Potency [4] | Potency [5] | Potency [6] | Potency [7] | Potency [8] | Potency [9] | Potency [10] | Potency [12] | Potency [19] | Potency [13] | Potency [14] | Potency [15] | Potency [16] | Potency [17] | Potency [18]

Cc1occc1S
inactive: max response [1] 3.01% | Potency [2] | Potency [3] | Potency [4] | Potency [5] | Potency [6] | Potency [7] | Potency [8] | Potency [9] | Potency [10] | Potency [12] | Potency [19] | Potency [13] | Potency [14] | Potency [15] | Potency [16] | Potency [17] | Potency [18]

CC(C)(Oc1ccc(Cl)cc1)C(=O)OCCCOC(=O)C(C)(C)Oc1ccc(Cl)cc1
inactive: max response [1] -17.7% | Potency [2] | Potency [3] | Potency [4] | Potency [5] | Potency [6] | Potency [7] | Potency [8] | Potency [9] | Potency [10] | Potency [11] | Potency [12] | Potency [14] | Potency [15] | Potency [16] | Potency [17] | Potency [18] | Potency [20]

Nc1cnn([C@@H]2O[C@H](CO)[C@@H](O)[C@H]2O)c(=O)n1
inactive: max response [1] -6.05% | Potency [2] | Potency [3] | Potency [4] | Potency [5] | Potency [6] | Potency [7] | Potency [8] | Potency [9] | Potency [10] | Potency [11] | Potency [12] | Potency [19] | Potency [13] | Potency [14] | Potency [15] | Potency [16] | Potency [18]

N#Cc1cc2ccccc2c2ccccc12
inactive: max response [1] -18.9% | Potency [2] | Potency [3] | Potency [4] | Potency [5] | Potency [6] | Potency [7] | Potency [8] | Potency [9] | Potency [10] | Potency [12] | Potency [19] | Potency [13] | Potency [14] | Potency [15] | Potency [16] | Potency [17] | Potency [18]

Cc1ccccc1N=Nc1ccc(N=Nc2c(O)ccc3ccccc23)c(C)c1
inactive: max response [1] 1.3% | Potency [2] | Potency [3] | Potency [4] | Potency [5] | Potency [6] | Potency [7] | Potency [8] | Potency [9] | Potency [10] | Potency [11] | Potency [12] | Potency [19] | Potency [13] | Potency [14] | Potency [15] | Potency [16] | Potency [18]

Oc1ccc(Sc2ccc(O)cc2)cc1
inactive: Potency [2] | Potency [3] | Potency [4] | Potency [5] | Potency [6] | Potency [7] | Potency [8] | Potency [9] | Potency [10] | Potency [11] | Potency [12] | Potency [14] | Potency [15] | Potency [16] | Potency [17] | Potency [18]
active: Potency [1] 22.9 µM

OC(CCN1CCCCC1)(c1ccccc1)C1CCCCC1 (stereo not drawn)
inactive: max response [1] -21.9% | Potency [2] | Potency [3] | Potency [4] | Potency [5] | Potency [6] | Potency [7] | Potency [8] | Potency [9] | Potency [10] | Potency [11] | Potency [12] | Potency [13] | Potency [14] | Potency [15] | Potency [16] | Potency [17] | Potency [18]

C=C(C)C(=O)OCCOc1ccccc1
inactive: max response [1] 8.99% | Potency [2] | Potency [3] | Potency [4] | Potency [5] | Potency [6] | Potency [7] | Potency [8] | Potency [9] | Potency [10] | Potency [11] | Potency [12] | Potency [19] | Potency [13] | Potency [14] | Potency [15] | Potency [16] | Potency [18] | Potency [20]

CCOc1ccc2[nH]cc(C(=O)NCc3ccccc3)c(=O)c2n1
inactive: max response [1] -23.2% | Potency [2] | Potency [3] | Potency [4] | Potency [5] | Potency [6] | Potency [7] | Potency [8] | Potency [9] | Potency [10] | Potency [12] | Potency [19] | Potency [13] | Potency [14] | Potency [15] | Potency [16] | Potency [17] | Potency [18]

CC(=O)SCc1ccco1
inactive: max response [1] 13.4% | Potency [2] | Potency [3] | Potency [4] | Potency [5] | Potency [6] | Potency [7] | Potency [8] | Potency [9] | Potency [10] | Potency [11] | Potency [12] | Potency [19] | Potency [13] | Potency [14] | Potency [15] | Potency [16] | Potency [18] | Potency [20]
